# Reference: PubChem BioAssay (NCI)
# About 79,000 compounds went through this panel and 15% of them were active in at least one assay; those are over-represented in the sample as a whole. Values without a mark were called inactive. Active and inactive are the calls of the source. Rule as the data show it: active = growth inhibition above about 70%; inactive = the rest.
# Columns and labels:
# [1] = NCI Yeast Anticancer Drug Screen. Data for the rad52 strain (AID 147);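 also: 0% = growth of vehicle-treated control cultures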; conditions: S. cerevisiae rad52 mutant growth inhibition, stronger effect = higher value
# Procedure, shortened: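 Screen used a yeast mutant impaired in DNA repair. After compound exposure, growth was measured. Values reflect inhibition compared with vehicle-treated cells.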
# [2] = NCI Yeast Anticancer Drug Screen. Data for the wt1 strain (AID 149);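 also: 0% = growth of vehicle-treated wt1 cultures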; conditions: S. cerevisiae wt1 strain (SPY 50644) growth inhibition, stronger effect = higher value
# Procedure, shortened: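 wt1 strain grown with compound or vehicle; inhibition taken from the growth difference.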
# [3] = NCI Yeast Anticancer Drug Screen. Data for the rad50EPP+ strain (AID 151);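 also: 0% = growth of vehicle-treated control cultures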; conditions: S. cerevisiae rad50 mutant strain, stronger effect = higher value
# Procedure, shortened: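 Exposing the rad50EPP+ strain to each compound, growth was compared with vehicle-only cultures to give inhibition.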
# [4] = NCI Yeast Anticancer Drug Screen. Data for the mgt1 strain (AID 153); conditions: S. cerevisiae mgt1 mutant growth inhibition, stronger effect = higher value
# Procedure, shortened: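 Genetically defined yeast (mgt1) treated with compound; inhibition of growth expressed against vehicle-treated controls.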
# [5] = NCI Yeast Anticancer Drug Screen. Data for the rad50 strain (AID 155);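 also: 0% = growth of vehicle-only cultures of the same strain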; conditions: S. cerevisiae rad50 strain growth inhibition, stronger effect = higher value
# Procedure, shortened: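 DNA repair mutant yeast, compound exposure, growth read-out; inhibition is taken relative to vehicle.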
# [6] = NCI Yeast Anticancer Drug Screen. Data for the mec2-1 strain (AID 157); conditions: S. cerevisiae mec2-1 strain, stronger effect = higher value
# Procedure, shortened: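 Readout is yeast growth inhibition, normalised to vehicle-treated controls, in the mec2-1 strain exposed to compound.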
# [7] = NCI Yeast Anticancer Drug Screen. Data for the rad14 strain (AID 159);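 also: 0% = growth of vehicle-treated control cultures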; conditions: S. cerevisiae rad14 strain growth inhibition, stronger effect = higher value
# Procedure, shortened: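 DNA repair-defective yeast, compound-exposed; % growth inhibition derived by comparison with vehicle-treated controls.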
# [8] = NCI Yeast Anticancer Drug Screen. Data for the sgs1 mgt1 strain (AID 161);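 also: 0% = growth of cultures given vehicle only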; conditions: S. cerevisiae sgs1 mgt1 strain, stronger effect = higher value
# Procedure, shortened: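 Yeast cells carrying a defined DNA-repair defect were exposed to test compounds. Growth inhibition was measured relative to vehicle-treated controls.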
# [9] = NCI Yeast Anticancer Drug Screen. Data for the CLN2oe strain (AID 163);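 also: 0% = growth of vehicle-only control cultures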; conditions: S. cerevisiae CLN2oe strain, stronger effect = higher value
# Procedure, shortened: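 Values reflect how much compound exposure reduced yeast growth, referenced to vehicle-exposed cells. Assay organism is a strain with a defined genetic change affecting cell-cycle control.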
# [10] = NCI Yeast Anticancer Drug Screen. Data for the cln2 rad14 strain (AID 165);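 also: 0% = growth equal to vehicle treated cultures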; conditions: S. cerevisiae cln2 rad14 strain, stronger effect = higher value
# Procedure, shortened: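 Relative to vehicle controls, growth inhibition of compound-treated cln2 rad14 yeast was recorded.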
# [11] = NCI Yeast Anticancer Drug Screen. Data for the bub3 strain (AID 167); conditions: S. cerevisiae bub3 mutant strain, stronger effect = higher value
# Procedure, shortened: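 In this screen, a yeast mutant lacking normal mitotic checkpoint function is challenged with compound. Relative growth versus vehicle gives the inhibition value.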
# [12] = NCI Yeast Anticancer Drug Screen. Data for the wt2 strain (AID 169);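 also: 0% = growth of vehicle-treated yeast cultures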; conditions: S. cerevisiae wt2 strain growth inhibition, stronger effect = higher value
# Procedure, shortened: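 Values express reduction in yeast growth under compound treatment, referenced to vehicle-treated cells.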
# [13] = NCI Yeast Anticancer Drug Screen. Data for the mlh1 strain (AID 171);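 also: 0% = growth of vehicle-treated control cultures of the same strain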; conditions: S. cerevisiae mlh1 strain growth inhibition, stronger effect = higher value
# Procedure, shortened: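 Steps: expose the defined-mutant yeast strain to compound; expose a parallel culture to vehicle; measure growth; express compound effect as inhibition relative to the vehicle culture.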
# [14] = NCI Yeast Anticancer Drug Screen. Data for the sgs1 strain (AID 173);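 also: 0% = growth of vehicle-only control cultures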; conditions: S. cerevisiae sgs1 mutant, stronger effect = higher value
# Procedure, shortened: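 Treat defined-mutant yeast with compound; measure growth; calculate inhibition relative to vehicle-treated cells.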
# [15] = NCI Yeast Anticancer Drug Screen. Data for the mlh1 rad18 strain (AID 175); conditions: S. cerevisiae mlh1 rad18 strain growth inhibition, stronger effect = higher value
# Procedure, shortened: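 Test agents were incubated with a yeast strain of defined genotype (DNA damage repair defect). Inhibition of growth was derived by comparison with vehicle-exposed cultures.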
# [16] = NCI Yeast Anticancer Drug Screen. Data for the rad18 strain (AID 177); conditions: S. cerevisiae rad18 mutant growth inhibition, stronger effect = higher value
# Procedure, shortened: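 A genetically defined yeast mutant impaired in DNA damage repair was treated with test compounds, then its growth was measured against cultures receiving vehicle alone.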
# [17] = at 5.0 µM (retest, dose inferred, filed as 0.5)
# [18] = at 50.0 µM (retest, dose inferred, filed as 5.0)
smiles,measurement,setting,value
O=C(CCCN1CCC2(CC1)CC(=O)N(N1CCCCCC1)C2=O)c1ccc(F)cc1,growth inhibition,[1]; at 1.2 µM,23%
same,growth inhibition,[1]; at 3.7 µM,34%
same,growth inhibition,[1]; at 11.0 µM,46%
same,growth inhibition,[1]; at 33.0 µM,53%
same,growth inhibition,[1]; at 100.0 µM,65%
same,growth inhibition,[2]; at 1.2 µM,11%
same,growth inhibition,[2]; at 3.7 µM,24%
same,growth inhibition,[2]; at 11.0 µM,25%
same,growth inhibition,[2]; at 33.0 µM,34%
same,growth inhibition,[2]; at 100.0 µM,41%
same,growth inhibition,[3]; at 1.2 µM,-2%
same,growth inhibition,[3]; at 3.7 µM,-2%
same,growth inhibition,[3]; at 11.0 µM,-1%
same,growth inhibition,[3]; at 33.0 µM,-1%
same,growth inhibition,[3]; at 100.0 µM,0%
same,growth inhibition,[4]; at 1.2 µM,32%
same,growth inhibition,[4]; at 3.7 µM,45%
same,growth inhibition,[4]; at 11.0 µM,67%
same,growth inhibition,[4]; at 33.0 µM,75% (active)
same,growth inhibition,[4]; at 100.0 µM,89% (active)
same,growth inhibition,[5]; at 1.2 µM,29%
same,growth inhibition,[5]; at 3.7 µM,26%
same,growth inhibition,[5]; [17],14%
same,growth inhibition,[5]; at 11.0 µM,33%
same,growth inhibition,[5]; at 33.0 µM,49%
same,growth inhibition,[5]; [18],46%
same,growth inhibition,[5]; at 50.0 µM,80.8% (active)
same,growth inhibition,[5]; at 100.0 µM,61%
same,growth inhibition,[6]; at 1.2 µM,25%
same,growth inhibition,[6]; at 3.7 µM,28%
same,growth inhibition,[6]; [17],13%
same,growth inhibition,[6]; at 11.0 µM,31%
same,growth inhibition,[6]; at 33.0 µM,40%
same,growth inhibition,[6]; [18],41%
same,growth inhibition,[6]; at 50.0 µM,45.8%
same,growth inhibition,[6]; at 100.0 µM,45%
same,growth inhibition,[7]; at 1.2 µM,45%
same,growth inhibition,[7]; at 3.7 µM,51%
same,growth inhibition,[7]; at 11.0 µM,64%
same,growth inhibition,[7]; at 33.0 µM,73% (active)
same,growth inhibition,[7]; at 100.0 µM,87% (active)
same,growth inhibition,[8]; [17],45%
same,growth inhibition,[8]; [18],74% (active)
same,growth inhibition,[8]; at 50.0 µM,84.4% (active)
same,growth inhibition,[9]; at 1.2 µM,49%
same,growth inhibition,[9]; at 3.7 µM,45%
same,growth inhibition,[9]; at 11.0 µM,58%
same,growth inhibition,[9]; at 33.0 µM,71% (active)
same,growth inhibition,[9]; at 100.0 µM,79% (active)
same,growth inhibition,[10]; [17],63%
same,growth inhibition,[10]; [18],82% (active)
same,growth inhibition,[10]; at 50.0 µM,72% (active)
same,growth inhibition,[11]; at 1.2 µM,40%
same,growth inhibition,[11]; at 3.7 µM,41%
same,growth inhibition,[11]; [17],36%
same,growth inhibition,[11]; at 11.0 µM,51%
same,growth inhibition,[11]; at 33.0 µM,61%
same,growth inhibition,[11]; [18],41%
same,growth inhibition,[11]; at 50.0 µM,73.3% (active)
same,growth inhibition,[11]; at 100.0 µM,66%
same,growth inhibition,[12]; at 1.2 µM,20%
same,growth inhibition,[12]; at 3.7 µM,32%
same,growth inhibition,[12]; at 11.0 µM,41%
same,growth inhibition,[12]; at 33.0 µM,53%
same,growth inhibition,[12]; at 100.0 µM,68%
same,growth inhibition,[13]; at 1.2 µM,25%
same,growth inhibition,[13]; at 3.7 µM,30%
same,growth inhibition,[13]; at 11.0 µM,41%
same,growth inhibition,[13]; at 33.0 µM,52%
same,growth inhibition,[13]; at 100.0 µM,63%
same,growth inhibition,[14]; at 1.2 µM,43%
same,growth inhibition,[14]; at 3.7 µM,45%
same,growth inhibition,[14]; at 11.0 µM,65%
same,growth inhibition,[14]; at 33.0 µM,73% (active)
same,growth inhibition,[14]; at 100.0 µM,77% (active)
same,growth inhibition,[15]; [17],25%
same,growth inhibition,[15]; [18],56%
same,growth inhibition,[15]; at 50.0 µM,76% (active)
same,growth inhibition,[16]; at 1.2 µM,29%
same,growth inhibition,[16]; at 3.7 µM,49%
same,growth inhibition,[16]; at 11.0 µM,57%
same,growth inhibition,[16]; at 33.0 µM,66%
same,growth inhibition,[16]; at 100.0 µM,65%
